13 molecules from PubChem BioAssay can be followed below.

Active and inactive are the calls of the source.

A short description of test [1]: small molecules captured by biotinylated probe aFSTL3 – biochemical, small-molecule microarray, fluorescence 635/667, stem cell growth factor project, primary screen (AID 1064).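 Further: measures binding of the biotinylated anti-FSTL3 antibody to printed compounds.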 To be noted: higher = more signal.
Test [2] can be described thus: binders from COS7 lysate, DM2A8 probe, primary screen, torsin A project, cell lysate, small-molecule microarray, fluorescence 635/667 (AID 1065). The settings on record: higher = more signal, COS7 lysate expressing mutant human TOR1A.
Test [3] is described as follows: small molecules captured by biotinylated probe aFGF2 – biochemical, small-molecule microarray, fluorescence 635/667, stem cell growth factor project, primary screen (AID 1067).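 Further: measures binding of biotinylated aFGF2 protein to printed compounds on slides; z-score merges feature fluorescence and signal-to-noise across triplicate slides.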 To be noted: higher = more signal.
Test [4] is described as follows: small molecules captured by biotinylated probe aFGF10 – biochemical, small-molecule microarray, fluorescence 635/667, stem cell growth factor project, primary screen (AID 1071).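 Further: score merges 667 nm spot intensity and signal to noise from triplicate slides.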 The settings on record: higher = more signal.
In test [5] the target is Neurogenic locus notch homolog protein 2 (Homo sapiens) (UniProt Q04721). The experiment in a line: small molecules binding Notch2 protein – biochemical, small-molecule microarray, 635 nm fluorescence, stem cell growth factors, primary screen (AID 1073). The settings on record: higher = more signal.
Chain of Neurogenic locus notch homolog protein 2 (Homo sapiens) (Q04721 whole entry, looked up, canonical isoform): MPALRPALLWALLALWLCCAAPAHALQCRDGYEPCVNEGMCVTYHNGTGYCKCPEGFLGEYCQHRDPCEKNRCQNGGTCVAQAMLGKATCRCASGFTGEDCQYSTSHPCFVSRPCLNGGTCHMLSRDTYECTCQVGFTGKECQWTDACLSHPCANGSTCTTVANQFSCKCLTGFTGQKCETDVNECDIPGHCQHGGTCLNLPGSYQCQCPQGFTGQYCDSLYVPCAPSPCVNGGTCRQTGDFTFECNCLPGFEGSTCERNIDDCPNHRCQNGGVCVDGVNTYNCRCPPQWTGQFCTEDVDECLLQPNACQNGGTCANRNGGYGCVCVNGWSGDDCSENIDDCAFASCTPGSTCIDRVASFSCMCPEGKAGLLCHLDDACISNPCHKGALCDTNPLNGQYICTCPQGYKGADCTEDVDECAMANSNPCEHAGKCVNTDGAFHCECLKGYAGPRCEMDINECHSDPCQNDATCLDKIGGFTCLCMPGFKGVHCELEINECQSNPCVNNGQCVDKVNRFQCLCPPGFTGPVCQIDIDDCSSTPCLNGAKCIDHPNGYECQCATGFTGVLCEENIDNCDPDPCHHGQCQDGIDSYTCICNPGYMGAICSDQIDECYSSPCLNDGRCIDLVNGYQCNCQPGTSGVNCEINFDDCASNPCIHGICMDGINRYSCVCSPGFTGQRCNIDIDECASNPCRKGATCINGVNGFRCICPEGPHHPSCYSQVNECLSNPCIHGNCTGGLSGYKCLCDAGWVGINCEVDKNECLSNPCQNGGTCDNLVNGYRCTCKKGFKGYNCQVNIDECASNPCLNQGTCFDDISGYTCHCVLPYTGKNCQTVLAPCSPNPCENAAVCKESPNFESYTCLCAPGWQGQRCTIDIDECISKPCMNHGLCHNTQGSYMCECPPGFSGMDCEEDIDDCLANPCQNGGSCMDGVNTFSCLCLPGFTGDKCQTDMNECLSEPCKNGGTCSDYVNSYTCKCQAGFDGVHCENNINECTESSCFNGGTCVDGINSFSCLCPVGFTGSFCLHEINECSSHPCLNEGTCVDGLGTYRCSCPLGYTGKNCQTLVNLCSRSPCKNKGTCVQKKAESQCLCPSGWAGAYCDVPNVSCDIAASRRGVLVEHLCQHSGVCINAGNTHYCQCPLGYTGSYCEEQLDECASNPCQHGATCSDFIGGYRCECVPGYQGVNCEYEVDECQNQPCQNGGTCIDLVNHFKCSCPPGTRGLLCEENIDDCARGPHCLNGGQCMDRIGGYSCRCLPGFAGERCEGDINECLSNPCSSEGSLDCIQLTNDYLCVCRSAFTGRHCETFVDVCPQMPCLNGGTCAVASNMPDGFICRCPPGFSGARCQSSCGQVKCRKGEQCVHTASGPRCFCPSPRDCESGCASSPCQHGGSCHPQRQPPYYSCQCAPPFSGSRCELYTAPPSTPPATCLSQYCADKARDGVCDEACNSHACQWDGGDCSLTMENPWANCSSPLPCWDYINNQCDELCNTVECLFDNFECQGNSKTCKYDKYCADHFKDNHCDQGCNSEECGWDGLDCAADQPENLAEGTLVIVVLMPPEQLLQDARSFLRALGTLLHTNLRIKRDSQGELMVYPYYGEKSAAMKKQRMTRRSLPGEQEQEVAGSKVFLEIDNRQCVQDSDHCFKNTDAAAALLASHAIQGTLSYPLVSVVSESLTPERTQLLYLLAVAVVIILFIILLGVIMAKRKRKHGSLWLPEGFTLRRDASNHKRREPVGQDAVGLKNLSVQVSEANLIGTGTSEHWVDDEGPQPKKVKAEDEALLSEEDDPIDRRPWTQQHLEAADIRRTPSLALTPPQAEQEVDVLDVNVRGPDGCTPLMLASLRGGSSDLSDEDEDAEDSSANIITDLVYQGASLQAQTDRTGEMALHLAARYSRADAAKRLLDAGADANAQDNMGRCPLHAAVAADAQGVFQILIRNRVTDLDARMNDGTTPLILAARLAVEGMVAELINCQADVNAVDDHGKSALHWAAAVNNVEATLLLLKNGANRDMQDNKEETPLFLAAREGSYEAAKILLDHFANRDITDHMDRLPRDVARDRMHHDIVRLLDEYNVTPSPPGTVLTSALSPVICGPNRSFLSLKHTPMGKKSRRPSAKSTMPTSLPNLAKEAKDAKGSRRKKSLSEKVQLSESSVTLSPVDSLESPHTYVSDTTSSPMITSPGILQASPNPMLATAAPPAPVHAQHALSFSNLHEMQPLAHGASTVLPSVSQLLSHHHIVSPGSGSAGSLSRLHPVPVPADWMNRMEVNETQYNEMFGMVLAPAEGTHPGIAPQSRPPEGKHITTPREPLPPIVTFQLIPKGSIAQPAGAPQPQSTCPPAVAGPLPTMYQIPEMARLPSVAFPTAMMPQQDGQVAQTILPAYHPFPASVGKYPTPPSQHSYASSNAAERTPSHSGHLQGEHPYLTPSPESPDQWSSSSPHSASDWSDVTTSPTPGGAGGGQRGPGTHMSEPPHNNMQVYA
Test [6] has as its target Pro-neuregulin-1, membrane-bound isoform (Homo sapiens) (UniProt Q02297). The experiment in a line: small molecules binding neuregulin-1 protein – biochemical, small-molecule microarray, fluorescence 635/667, psychiatric disease protein project, primary screen (AID 1075).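 Further: score combines 667 nm spot fluorescence with signal to noise.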 To be noted: NRG1 binding, 635 nm fluorescence, higher = more signal.
Test [7] has as its system Neuregulin-1 EGF-like domain. The experiment in a line: small molecules binding NRG1 EGF domain – biochemical, small-molecule microarray, 635 nm fluorescence, primary screen (AID 1081).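 Further: binding of the protein to compounds printed on small-molecule microarray slides.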 To be noted: higher = more signal.
Test [8] in a line: FRG1 expression reporter modulators in myotubes – cell-based, C2C12 myotubes, firefly/Renilla luciferase, luminescence, FRG1 inhibition for FSHD, primary screen (AID 1084). The settings on record: FRG1 promoter luciferase, higher = more signal, called active from +8 up or from −8 down.
A short description of test [9]: small molecules captured by biotinylated probe aFST – biochemical, small-molecule microarray, fluorescence 635/667, stem cell growth factor project, primary screen (AID 1086).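 Further: score merges 667 nm fluorescence with signal-to-noise of each printed compound spot.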 To be noted: higher = more signal.
Test [10] can be described thus: binders of probe aHhip on microarray, primary screen, stem cell growth factor project, biochemical, small-molecule microarray, fluorescence 635/667 (AID 1087).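 Further: score merges spot fluorescence at 667nm with spot signal to noise ratio.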 The settings on record: higher = more signal.

Chain of Pro-neuregulin-1, membrane-bound isoform (Homo sapiens) (Q02297 whole entry, looked up, the tested form may be a part, canonical isoform): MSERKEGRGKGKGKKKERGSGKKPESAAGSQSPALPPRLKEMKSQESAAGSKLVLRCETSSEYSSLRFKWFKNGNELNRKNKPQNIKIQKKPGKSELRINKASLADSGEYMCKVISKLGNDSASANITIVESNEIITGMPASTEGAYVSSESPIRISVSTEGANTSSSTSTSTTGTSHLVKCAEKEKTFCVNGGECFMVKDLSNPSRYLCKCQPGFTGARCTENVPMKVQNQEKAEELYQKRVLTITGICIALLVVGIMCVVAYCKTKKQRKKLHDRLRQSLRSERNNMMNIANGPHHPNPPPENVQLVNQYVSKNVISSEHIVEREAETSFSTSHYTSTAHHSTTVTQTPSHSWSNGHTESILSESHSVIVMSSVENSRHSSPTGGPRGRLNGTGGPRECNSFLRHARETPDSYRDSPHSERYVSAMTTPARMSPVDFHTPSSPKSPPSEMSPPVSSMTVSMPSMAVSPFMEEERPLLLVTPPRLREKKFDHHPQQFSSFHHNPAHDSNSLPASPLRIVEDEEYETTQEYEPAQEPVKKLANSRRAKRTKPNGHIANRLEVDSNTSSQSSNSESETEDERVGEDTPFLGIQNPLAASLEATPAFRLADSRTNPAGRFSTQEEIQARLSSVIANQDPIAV

Regarding `CCOC(=O)CCN1C(=O)[C@H]2[C@H]3[C@H](O)[C@H](O)CC(=NO[C@@H]4O[C@H](CO)[C@@H](O)[C@H](O)[C@H]4O)[C@H]3CC[C@H]2C1=O`, the composite z-score in test [1] was -0.379; in [2], 0.508; in [3], 0.0395; in [4], 0.232; in test [5] it was 0.44; in test [6] it was 0.0332. The composite z-score in [7] was 0.569; in [9], 0.857; in test [10] it was -0.195. Besides, the z-score in test [8] was 0.261 (inactive).
For the molecule `CC(C)=CCCC(C)=CCON=C1C[C@@H](O)[C@@H](O)[C@@H]2[C@@H]3C(=O)N(C4CCCCC4)C(=O)[C@@H]3CC[C@H]12`, the composite z-score in test [1] was -0.317; in test [2], 0.396; in test [3], -0.0725; in [4], 0.548; in test [5], 0.535; in [6], 0.475. Also, the composite z-score was determined as 0.255 in test [7], 0.53 in test [9] and 0.408 in test [10]. In addition, the z-score in test [8] is 0.0864 (inactive).
With `CCOC(=O)[C@H](Cc1ccccc1)NC(=O)CCC1CC(OC(=O)NCc2cccc3ccccc23)CC2(CCCC(COC(=O)NCCc3ccccc3OC)O2)O1` (stereo not given in full), the composite z-score in test [1] was -0.568; in [2] it was 0.0631; in test [3], -0.0538; in test [4], 0.586; in test [5], 0.967; in test [6] it was 0.341. Moreover, the composite z-score in test [7] was 1.02; in test [9] it was 0.327; in test [10] it was 0.0623. Further, the z-score in test [8] was 1.37 (inactive).
Turning to `CON(C)C(=O)c1nnc2c(n1)[nH]c1ccccc12`, the composite z-score in [1] was -0.262; in test [2], 0.668; in test [3], -0.165; in [4], 0.494; in [5], 0.448; in [6] it was 0.0309. Moreover, the composite z-score was 0.823 in test [7], -0.128 in test [9] and -0.323 in test [10]. Besides, in [8], the z-score is 168 (active).
For `O=C1C=C[C@@H](O)[C@@H]2[C@@H]3C(=O)N(C4CCCCC4)C(=O)[C@@H]3CC[C@@H]12`, the composite z-score is 0.585 in test [1]; 0.0002 in test [2]; -0.189 in test [3]; 0.442 in [4]; 0.545 in [5]; 0.305 in [6]. The results for the composite z-score in test [7], in test [9] and in test [10] were 0.968, 0.265 and 0.0373, respectively. Besides, the z-score in test [8] is -0.325 (inactive).
For `C[C@@H]1CC[C@H]2C(=O)OC(CN3C(=O)c4ccccc4C3=O)CN2[C@H]1c1ccc(Br)cc1` (stereo not given in full), the composite z-score is -0.138 in [1]; 1 in [2]; -0.133 in test [3]; 0.0468 in test [4]; 0.315 in test [5]; 0.48 in test [6]. In addition, the composite z-score in test [7] was -0.429; in test [9], 0.362; in test [10] it was -0.132. Besides, the z-score in test [8] is 1.11 (inactive).
As for `COc1ccc(-c2cnnc(CCCn3ccnc3-c3ccccc3)n2)cc1`, the composite z-score in test [1] is -0.368; in test [2] it was 1.45; in [3] it was -0.121; in test [4] it was 0.763; in [5], 0.426; in test [6] it was 0.278. In addition, the composite z-score in test [7] was 0.585; in test [9], 0.117; in [10], -0.12. The z-score in [8] is 0.64 (inactive).
As to `COc1ccc(O[C@H]2C=C[C@@H](c3ccccc3)O[C@@H]2CO)cc1`, the composite z-score was -0.176 in test [1]; -0.15 in test [2]; -0.121 in [3]; 0.291 in [4]; -0.359 in [5]; -0.224 in [6]. Besides, the composite z-score in [7] was -0.134; in [9], -0.221; in [10], 0.0458. Moreover, the z-score in test [8] is 0.403 (inactive).
For `COCCNC(=O)OCC1CCCC2(CC(OC(=O)NCc3cccc4ccccc34)CC(CCC(=O)N[C@@H](C)C(=O)OC)O2)O1` (stereo not given in full), the composite z-score was -0.486 in test [1]; 0.0192 in [2]; -0.0692 in test [3]; 0.662 in test [4]; 0.668 in test [5]; 0.737 in test [6]. Also, the composite z-score in test [7] is 1.03; in [9] it was 0.311; in test [10] it was -0.0994. In addition, the z-score in test [8] is -1.43 (inactive).
`C=C(C)C(=O)OC[C@H]1CN2[C@@H](CC[C@@H](C)[C@@H]2c2ccc(Br)cc2)C(=O)O1`: the composite z-score in test [1] is -0.223; in [2], 0.123; in test [3], -0.166; in test [4], 0.113; in test [5] it was -0.283; in test [6], 0.199. Besides, the composite z-score in test [7] was 0.0297; in [9], -0.155; in test [10] it was -0.0618. Moreover, the z-score in test [8] is 0.402 (inactive).
For the molecule `CO[C@@H]1[C@H](O)CO[C@H]1C=Cc1ccccc1`, the composite z-score in test [1] was -0.392; in test [2] it was -0.0641; in [3], -0.0715; in [4] it was 0.211; in test [5] it was 0.128; in [6] it was 0.206. The composite z-score in test [7] was 0.874; in [9], 0.228; in test [10], -0.283. In addition, the z-score in [8] was -0.253 (inactive).
Regarding `CC(C)[C@@H](OCc1ccccc1)[C@H](C)CON=C1[C@H]2CCn3c(=O)n(-c4ccccc4)c(=O)n3[C@H]2[C@H](O)[C@@H]2O[C@H]12`, the composite z-score in [1] is -0.375; in test [2], 0.616; in [3], 0.0362; in test [4] it was 0.84; in test [5] it was 0.541; in test [6], 0.246. The composite z-score in [7] is 0.218; in test [9] it was 0.369; in [10] it was -0.126. Moreover, in [8], the z-score is -0.157 (inactive).
In the case of `COC(=O)[C@@H]1CC[C@H](C)[C@@H](c2ccc(Br)cc2)N1C[C@@H](O)CN=[N+]=[N-]`, the composite z-score in test [1] is -0.463; in test [2], 0.054; in test [3] it was -0.116; in test [4], 0.186; in test [5], 0.462; in test [6] it was 0.117. Besides, the composite z-score in test [7] was -0.0109; in test [9], -0.139; in test [10], 0.0881. The z-score in test [8] is 0.687 (inactive).
